Screening results: PubChem, National Center for Advancing Translational Sciences (NCATS)
In the library only some 6.6% were active in any assay of this set; here they are far more common.
MCF10A rerep – DNA re-replication induction in MCF 10a cells; 2.9% of 350,000 active; AID 624296; MCF 10A DNA re-replication, Hoechst nuclear intensity, 48 h; Potency, µM (series often up to 46.1 µM), hits mostly activators; also: nearly all actives have a fitted effect of over 50% in size
KB-3-1 tox – kills parental KB-3-1 adenocarcinoma cells | Potency, µM (titrated, usually from 46.1 µM), hits mostly cytotoxic | AID 1347075 | KB-3-1 viability, CellTiter-Glo ATP luminescence, 72 h | 1.4% of 400,000 active; also: nearly all actives have a fitted effect of over 60% in size
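Cytotoxicity in the drug-sensitive parental line KB-3-1 was scored as loss of CellTiter-Glo luminescence following 72 h incubation with compound. Values come from curve fitting of normalized concentration-response data.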
TSG101-PTAP inh – blocks PTAP/TSG101 interaction to inhibit HIV-1 budding. Q99816. Fluorescence polarization, FITC-PTAP peptide / Tsg101 binding. Potency, µM (titrated, usually from 115 µM), usual class: inhibitors. 340,000 tested, under 10 active; active = well fitted inhibition curve with a large enough effect in the main read-out, with a control signal flat, not every such curve was filed as active; inconclusive = small, poorly fitted or top-dose-only effect, or effect the other way, or a change in a side signal; inactive = no such curve, though single readings can be large or run the other way
Target sequence (Q99816 whole entry, looked up): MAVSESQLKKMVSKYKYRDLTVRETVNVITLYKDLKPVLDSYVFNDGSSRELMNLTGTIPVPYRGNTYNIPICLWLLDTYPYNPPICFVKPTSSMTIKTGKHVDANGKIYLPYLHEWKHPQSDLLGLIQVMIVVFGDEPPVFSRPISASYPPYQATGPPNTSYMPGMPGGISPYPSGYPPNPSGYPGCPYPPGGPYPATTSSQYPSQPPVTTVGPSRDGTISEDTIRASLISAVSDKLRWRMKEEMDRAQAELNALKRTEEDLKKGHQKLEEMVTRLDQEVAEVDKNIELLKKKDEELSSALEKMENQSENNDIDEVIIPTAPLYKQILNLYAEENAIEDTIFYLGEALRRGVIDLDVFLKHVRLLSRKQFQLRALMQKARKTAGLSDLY
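FP read-out: FITC-PTAP peptide, 50 nM final, binding Tsg101 binding domain, 10 uM final; 20 min, r.t.; 10 mM HEPES pH 7.5, 0.15 M NaCl, 0.01% Tween 20, 3 mM EDTA, 0.1 mM TCEP.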
KB-V1 MDR tox – kills drug-selected multidrug resistant KB-V1 cells; 3.4% of 400,000 active; KB-V1 MDR cells viability, CellTiter-Glo, 72 h; Potency, µM (highest dose often 46.1 µM), most hits filed as cytotoxic; AID 1347076; also: nearly all actives have a fitted effect of over 60% in size
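KB-V1 cells (P-gp-expressing MDR subline of KB-3-1) in phenol-red-free DMEM with 10% FBS were exposed to library compounds over a concentration series for 72 h at 37 degrees C. Viability read by CellTiter-Glo luminescence; concentration-effect curves fitted after normalization.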
RGS4 inhibitor – blocks human RGS4-accelerated GTP hydrolysis. P49798. Transcreener GDP fluorescence polarization, RGS4-accelerated GTP hydrolysis. Potency, µM (series often up to 114 µM), actives largely listed as inhibitors. 0.039% of 390,000 active; also: nearly all actives have a fitted effect of over 75% in size
Target sequence (P49798 whole entry, looked up): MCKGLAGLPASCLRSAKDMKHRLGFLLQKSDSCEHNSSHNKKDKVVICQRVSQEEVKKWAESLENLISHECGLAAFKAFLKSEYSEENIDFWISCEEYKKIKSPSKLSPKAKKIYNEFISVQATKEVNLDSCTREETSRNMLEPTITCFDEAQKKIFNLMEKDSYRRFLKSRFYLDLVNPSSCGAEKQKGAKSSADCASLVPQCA
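MLSMR compounds (23 nl, pin-transferred) preincubated 10 min at room temperature with a 500nM (2x) first reagent, then RGS4 at 900nM (2x) plus Transcreener GDP mix added; fluorescence polarization (620/688 nm) read before and after 90 min at 30 °C.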
SW480 rereplic – DNA re-replication induction in SW480 cells | SW480 DNA re-replication, Hoechst DNA content imaging, 48 h | AID 624297 | Potency, µM (highest dose often 46.1 µM), actives largely listed as activators | 1.8% of 340,000 active; also: nearly all actives have a fitted effect of over 55% in size
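Quantitative HTS format with DMSO vehicle controls; 48 hr drug incubation at 37 C, then 40 min Hoechst staining and scanning imager measurement at 405 nm excitation.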
Each line names hits and unclear results; the compound was inactive in the other large screens. Unless noted, calls follow the shape of the dose curve; as a rule, active = well fitted curve in the direction sought with a large enough effect; inconclusive = small, poorly fitted or top-dose-only effect, or another doubt; inactive = no such curve, though single readings can be large; an effect the other way counts as inactive or inconclusive.

Cc1cccc(Nc2ncnc(N)n2)c1	none
Cc1sc(NC(=O)c2ccco2)c(C(c2cccnc2)N2CCN(C)CC2)c1C (configuration not stated)	MCF10A rerep inconclusive
Cc1cc(Sc2nnc(/N=C/N(C)C)s2)c2ccccc2n1	MCF10A rerep 9.2µM, KB-3-1 tox inconclusive, SW480 rereplic inconclusive
COc1ccc(C(=O)NC(C(=O)N2CCN(c3ccccc3O)CC2)C(C)C)cc1 (configuration not stated)	KB-V1 MDR tox inconclusive
O=C1C=C(Nc2ccccc2O)c2ccccc2C1=O	MCF10A rerep inconclusive, KB-3-1 tox 18µM, KB-V1 MDR tox 21µM, RGS4 inhibitor inconclusive, SW480 rereplic 6.5µM
Cc1ccc(NC(=S)NCc2cccn2C)cc1	KB-V1 MDR tox inconclusive, SW480 rereplic 20.6µM
COc1cccc(C(=O)Nc2cccc(C(=O)N3CCOCC3)c2)c1	none
Cc1ccc(-c2nn(-c3ccccc3)cc2C2CC(c3cccs3)=NN2C(=O)CCC(=O)O)cc1 (configuration not stated)	none
Cc1nc2ccccn2c1-c1csc(NCc2ccco2)n1	KB-V1 MDR tox inconclusive, RGS4 inhibitor inconclusive
CC(=O)/C=C1\C(=O)N(C)c2ccccc21	RGS4 inhibitor 19µM (no result: MCF10A rerep, KB-3-1 tox, TSG101-PTAP inh, KB-V1 MDR tox, SW480 rereplic)
CCOC(=O)/C(=N/Nc1ccc(OC)cc1)N1CCCc2ccccc21	none
CC(N)(Cc1ccc(O)c(O)c1)C(=O)O (configuration not stated)	RGS4 inhibitor 11µM (no result: MCF10A rerep, KB-3-1 tox, TSG101-PTAP inh, KB-V1 MDR tox, SW480 rereplic)
COc1ccc(CNC(=O)c2ccc(N3CCCC3)c(NC(=O)NCc3ccc(F)cc3)c2)cc1	KB-3-1 tox inconclusive (no result: MCF10A rerep, TSG101-PTAP inh, SW480 rereplic)
CC(C)c1onc(C(=O)N2CCN(c3ccc(F)cc3)CC2)c1[N+](=O)[O-]	SW480 rereplic 21µM
S=C1Nc2ccccc2CS1	none (no result: MCF10A rerep, TSG101-PTAP inh, RGS4 inhibitor, SW480 rereplic)
Cc1ccc(Oc2nnc(-c3ccc(C)cc3)c3ccccc23)cc1	KB-3-1 tox inconclusive, KB-V1 MDR tox 18µM
CCCCc1ccc(Nc2nc(CCC)cc(=O)[nH]2)cc1	MCF10A rerep 5.8µM, KB-3-1 tox inconclusive, KB-V1 MDR tox inconclusive, SW480 rereplic inconclusive
c1ccc2oc(-c3nn4c(Cn5cnc6ccccc65)nnc4s3)cc2c1	none
c1ccc2c(c1)nnn2-c1ncnc2sc3c(c12)CCCC3	KB-V1 MDR tox 16µM (no result: TSG101-PTAP inh)
CCCCCc1c(C)nc(Nc2ccc(F)cc2)[nH]c1=O	KB-V1 MDR tox inconclusive, SW480 rereplic inconclusive
COc1ccc(C(=O)Nc2cccc(C(=O)N3CCCC3)c2)cc1	KB-V1 MDR tox 21µM
CN(C)S(=O)(=O)c1cccc(NC(=O)c2cccc(S(=O)(=O)N3CCCCC3)c2)c1	KB-3-1 tox inconclusive, KB-V1 MDR tox 18µM
COc1cc(OC)c2c(-c3ccccc3)cc(=O)oc2c1	none
COc1ccc2c(CNCc3ccc(Cl)cc3)c(C(=O)O)n(Cc3ccccc3C)c2c1	none (no result: MCF10A rerep, KB-3-1 tox, TSG101-PTAP inh, KB-V1 MDR tox, SW480 rereplic)
COc1ccc(CCNC(=O)c2ccc(CN3CCC(Cc4ccccc4)CC3)cc2)cc1OC	KB-V1 MDR tox 3.7µM
Cc1ccc(-c2nc3cnccn3c2Nc2c(C)cccc2C)o1	MCF10A rerep 20.6µM, RGS4 inhibitor inconclusive, SW480 rereplic inconclusive
O=C(c1cc(COc2ccc(F)cc2Cl)on1)N1CCC(OCc2cccnc2)CC1	KB-V1 MDR tox inconclusive
c1cnc2nc3c4ccccc4c4ccccc4c3nc2c1	MCF10A rerep 10.3µM, SW480 rereplic 23.1µM
Cc1nn(-c2cccc(Cl)c2)c2nc(-c3ccco3)cc(C(=O)O)c12	MCF10A rerep 15µM
COc1ccc2c(CC(=O)N(C)CC3COc4ccccc4O3)coc2c1 (configuration not stated)	KB-V1 MDR tox 18.4µM
N#CCCN(Cc1ccccc1)C(c1ccnc2ccccc12)c1nnnn1-c1ccc2c(c1)OCCO2 (configuration not stated)	KB-V1 MDR tox inconclusive (no result: MCF10A rerep, TSG101-PTAP inh, RGS4 inhibitor, SW480 rereplic)
O=C(N/N=C/c1cccc([N+](=O)[O-])c1)c1cc(-c2ccc3c(c2)OCO3)n[nH]1	MCF10A rerep 11.6µM, RGS4 inhibitor inconclusive
Cc1c(NCc2cc(Cl)cc(Cl)c2O)c(=O)n(-c2ccccc2)n1C	MCF10A rerep inconclusive, KB-V1 MDR tox 21µM
CCc1cc(C(=O)OC)c(NC(=O)c2cc(Br)cs2)s1	KB-V1 MDR tox 16µM
Cc1ccccc1OCC(=O)N/N=C/c1ccc([N+](=O)[O-])o1	MCF10A rerep 23µM, SW480 rereplic 1.2µM
